Assay results published in PubChem BioAssay AID1159580 (chemical genetic matrix, 2015).
The campaign covered roughly 5,500 compounds. About 2,000 (36%) were called active. Roughly 18% stayed inconclusive and do not appear here. No stated cut-off is given here; in the data, active means normalized growth mostly below about 0.91 (no sharp cut-off); inconclusive means no clear call, values can overlap the other calls; inactive means mostly above about 0.92. Some of the results follow.

Test: chemical genetic growth profiling, strain panel (AID 1159580);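 further: tested at 20 µM; growth read once vehicle control cultures reached saturation at 30 °C; 1 = growth at the plate median or of vehicle wells; lower values mean less growth of the strain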
Details: S. cerevisiae deletion strains, growth OD

Measured: normalized growth

c1ccc2cc(CC3=NCCN3)ccc2c1
inactive: locus YAL040C, strain CLN3, active compounds read low 1.01 | locus YCL061C, strain MRC1 (second series), active compounds read low 1 | locus YDR363W, strain ESC2, active compounds read low 1.02 | locus YER002W, strain NOP16, active compounds read low 0.998 | locus YGR078C, strain PAC10, active compounds read low 1.01 | locus YMR307W, strain GAS1, active compounds read low 1 | locus YNL128W, strain TEP1, active compounds read low 1 | locus YNL153C, strain GIM3, active compounds read low 0.982 | locus YNL175C, strain NOP13, active compounds read low 1.01 | locus YNL197C, strain WHI3, active compounds read low 1.02 | locus YNL224C, strain SQS1, active compounds read low 1.01 | locus YOR083W, strain WHI5 (second series), active compounds read low 1 | locus YPL055C, strain LGE1, active compounds read low 1.01 | locus YPL241C, strain CIN2, active compounds read low 0.996
